Measured values published in PubChem BioAssay (NCI).
This is part of a sample that, as a whole, favours compounds with a hit. Of some 83,000 tested, about 20% had one in any assay.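 Cells were grown in 96-well plates and exposed to the test compound at a single concentration for 48 hours; results are reported as percent growth, with values below 10 considered active.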 Unmarked numbers belong to inactive results. Calls of active or inactive are those of the source.

System: BT-549 breast
Experiment: NCI-60 one-dose screen, 48 h (100 = growth as untreated, 0 = no growth, -100 = all killed)
Settings: 10 µM

Row | Compound | growth
1 | COc1cc(-c2nc3ccc(C)cc3[nH]2)ccc1OCc1nnc(-c2ccc(CC(C)C)cc2)o1 | 101%
2 | N#Cc1c(-c2ccccc2)nc(SCC(=O)N2CCOCC2)[nH]c1=O | 88.2%
3 | Brc1ccc(-c2cn3ccnc3c(-c3ccc(Br)cc3)n2)cc1 | 17.6%
4 | COc1cc(C2=Nc3c/c(=C\c4c(O)[nH]c5ccc(Cl)cc45)ccc3=N2)cc(OC)c1OC | -28.2% (active)
5 | COc1cc(CSc2nc3ccc(Cl)cc3c(=O)n2-c2ccccc2)cc(OC)c1OC | 92.8%
6 | O=S(=O)(O)C1(O)CCCCC1 | 112%
7 | CCc1cc2n(n1)-c1ncc(C(=O)OC)cc1Oc1ccccc1-2 | 111%
8 | C/C(=N\NC(N)=S)C(C)(C)O | 104%
9 | COc1ccc(-c2cc(/C=C/C(=O)c3ccc(N)cc3)[nH]n2)cc1OC | 55.4%
10 | Nc1c(C(=O)NC2CCCCC2)sc2nc3c(cc12)C(=O)CCC3 | 95.4%
11 | CC(=O)n1nc(C(=O)OC(C)(C)C)c2cc(F)c(F)cc21 | 119%
12 | Nc1ccc2c(c1)Cc1cc(N)c(Cl)cc1-2 | 90.3%
13 | Cc1ccc2c3c(cccc13)-c1ccccc1C2=O | 106%
14 | Nc1cc(O)cc(O)c1 | 105%
15 | Fc1ccc(Nc2ccnc(N3CCN(c4ccnc5cc(Cl)ccc45)CC3)n2)cc1 | 75.1%
16 | N/C(=N\O)c1cn(C2OC(CO)C(O)C2O)c2ncnc(N)c12 (stereo not given) | 14%
17 | COc1ccc(-c2nsc3c2NC(=O)CC3c2cccc(Cl)c2)cc1 (stereo not given) | 36.5%
18 | CCCCCc1cc[n+](CC(=O)c2ccc(Cl)cc2)cc1 | 86.6%
19 | CC1(C)Cc2c(cn(Cc3ccccc3)c2-c2ccccc2)-c2oncc21 | 108%
20 | CCc1nn2c(-c3cc(OC)c(OC)c(OC)c3)c(-c3cc(OC)c(OC)c(OC)c3)nc2s1 | 89.6%
21 | CC1=CC2OC34COC3CC(OC(=O)C(F)(F)F)C4(C)C2(C)CC1 (stereo not given) | 95.9%
22 | O=[N+]([O-])c1ccc(-c2nc(Cl)c3c(n2)CCCC3)o1 | 83.1%

System: MDA-MB-435 melanoma
Experiment: as above
Settings: 10 µM

Row | Compound | growth
23 | Nc1ccc(Sc2ccc3c4c2cccc4c(=O)n2c4ccccc4nc32)cc1 | 80.2%
24 | O=C(c1ccccc1)C(Sc1ccccc1)c1ccccc1 (stereo not given) | 107%
25 | O=NN(CCCl)C(=O)Nc1ccc(NC(=O)N(CCCl)N=O)cc1 | 90.3%
26 | Nc1nc(SCC#CCCl)c2[nH]cnc2n1 | 46.7%
27 | NC(=O)C12C(=O)NC(=O)C1(C(=O)O)C21CCCC1 (stereo not given) | 100%
28 | C=C[C@]1(C)C=C2C(=O)[C@@]3(O)OC(=O)[C@@]4(CCCC(C)(C)[C@H]34)[C@@]2(O)CC1 | -90.6% (active)
29 | CCCn1c(=O)c2c(nc(-c3cccc(OCCCCl)c3)n2C)n(CCC)c1=O | 82.5%
30 | CCCCCCCC/C=C/CCCCCCCCC1=NCCN1CCO | 68.9%
31 | COc1ccc(CSc2nc3cc(OC)c(OC)cc3c(=O)n2-c2ccc(OC)cc2OC)cc1 | 62%
32 | Cc1ccccc1C1=N[C@@H](Cc2ccccc2)C(=O)c2c(nc3ccccn23)N1 | 98.8%
33 | COc1ccc(-c2ccccc2)cc1C(=O)c1ccc(-c2ccccc2)cc1 | -7.15% (active)
34 | C/C=C\COc1cc(C)c(Cl)cc1Cl | 98%
35 | CC(C)C[C@H](NC(=O)CCn1ccc2ccccc2c1=O)B(O)O | -39.6% (active)
36 | COc1ccc(-c2[nH]ncc2/C=C/c2cc(C(F)(F)F)[nH]c(=O)n2)cc1 | 97.8%
37 | c1ccc(COCC[P+](c2ccccc2)(c2ccccc2)c2ccccc2)cc1 | -0.102% (active)
38 | CC(=O)Oc1c(C)c(C)c2c(c1C)CCC(C)(CC(=O)OCCCCCCCCCCC[P+](c1ccccc1)(c1ccccc1)c1ccccc1)O2 (stereo not given) | -89.2% (active)
39 | COc1cc(-c2nc3ccc(C)cc3[nH]2)ccc1OCc1nnc(-c2ccc(CC(C)C)cc2)o1 | 99.6%
40 | N#Cc1c(-c2ccccc2)nc(SCC(=O)N2CCOCC2)[nH]c1=O | 112%
41 | Brc1ccc(-c2cn3ccnc3c(-c3ccc(Br)cc3)n2)cc1 | 3.08% (active)

Row | Compound | growth
42 | COc1cc(C2=Nc3c/c(=C\c4c(O)[nH]c5ccc(Cl)cc45)ccc3=N2)cc(OC)c1OC | -65.7% (active)
43 | COc1cc(CSc2nc3ccc(Cl)cc3c(=O)n2-c2ccccc2)cc(OC)c1OC | 24.4%
44 | O=S(=O)(O)C1(O)CCCCC1 | 89.2%
45 | CCc1cc2n(n1)-c1ncc(C(=O)OC)cc1Oc1ccccc1-2 | 103%
46 | C/C(=N\NC(N)=S)C(C)(C)O | 96.9%
47 | COc1ccc(-c2cc(/C=C/C(=O)c3ccc(N)cc3)[nH]n2)cc1OC | 46.8%
48 | Nc1c(C(=O)NC2CCCCC2)sc2nc3c(cc12)C(=O)CCC3 | 54.7%
49 | CC(=O)n1nc(C(=O)OC(C)(C)C)c2cc(F)c(F)cc21 | 95.9%
50 | Nc1ccc2c(c1)Cc1cc(N)c(Cl)cc1-2 | 94.3%
51 | Cc1ccc2c3c(cccc13)-c1ccccc1C2=O | 98.9%
52 | Nc1cc(O)cc(O)c1 | 106%
53 | Fc1ccc(Nc2ccnc(N3CCN(c4ccnc5cc(Cl)ccc45)CC3)n2)cc1 | 48.6%
54 | N/C(=N\O)c1cn(C2OC(CO)C(O)C2O)c2ncnc(N)c12 (stereo not given) | -73.1% (active)
55 | COc1ccc(-c2nsc3c2NC(=O)CC3c2cccc(Cl)c2)cc1 (stereo not given) | -12.2% (active)
56 | CCCCCc1cc[n+](CC(=O)c2ccc(Cl)cc2)cc1 | 86.7%
57 | CC1(C)Cc2c(cn(Cc3ccccc3)c2-c2ccccc2)-c2oncc21 | 92.8%
58 | CCc1nn2c(-c3cc(OC)c(OC)c(OC)c3)c(-c3cc(OC)c(OC)c(OC)c3)nc2s1 | 83.4%
59 | CC1=CC2OC34COC3CC(OC(=O)C(F)(F)F)C4(C)C2(C)CC1 (stereo not given) | 101%
60 | O=[N+]([O-])c1ccc(-c2nc(Cl)c3c(n2)CCCC3)o1 | 87.6%
